# Measured values taken from PubChem BioAssay (NCI).
# About 83,000 compounds went through this panel and 20% of them were active in at least one assay; those are over-represented in the sample as a whole.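 Percent growth is the endpoint: 0 to 100 indicates growth inhibition (40 means 60% inhibition), 0 means no net growth, and negative values indicate cell death.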 Activity calls are given as the source filed them. Rule for the calls: active = growth percent below 10; inactive = the rest.
# System: SN12C renal
# Assay: NCI-60 one-dose screen, 48 h (100 = growth as untreated, 0 = no growth, -100 = all killed)
# Details: 10 µM unless noted
row,SMILES,growth
1,O=C(c1ccc(Br)cc1)C(Br)C(c1ccc(Cl)cc1)C(c1ccccc1)[N+](=O)[O-] (stereo unspecified),101% (inactive)
2,CN1CCOCCN(C)Cc2ccc3ccc(cc3c2)CN(C)CCOCCN(C)Cc2ccc3ccc(cc3c2)C1,92.6% (inactive)
3,COc1ccc(CN2C(=O)OC(C)(COC(C)=O)C2=O)cc1 (stereo unspecified),99.8% (inactive)
4,CN(C)c1ccc(/C=N\NC(=O)c2ccc3nc(-c4ccc(Cl)cc4)[nH]c3c2)cc1,41.2% (inactive)
5,COCCn1cc(-c2csc(-c3c[nH]c4ccc(F)cc34)n2)c2cccnc21,66.7% (inactive)
6,C/C(Cc1ccc(Cl)cc1)=C(\c1ccc(OCCN2CCCCCC2)cc1)c1ccc(OC(=O)c2ccccc2)cc1,11.2% (inactive)

# System: UO-31 renal
# Assay: as above
# Details: 10 µM unless noted
row,SMILES,growth
1,COCCn1cc(-c2csc(-c3c[nH]c4ccccc34)n2)c2cccnc21,44% (inactive)
2,CCN(CC)c1ccc(-c2cc(-c3cc(OC)c(OC)c(OC)c3)nc(N3CCC(O)CC3)c2C#N)cc1,-43.9% (active)
3,CN1C(=O)/C(=C/c2ccc(C(=O)Nc3ncc(Cc4cccc(C(F)(F)F)c4)s3)cc2)SC1=S,51.1% (inactive)
4,Nc1ncnc2c1N=C(c1ccc(Cl)cc1)CC(c1cccc(Nc3ccnc4cc(Cl)ccc34)c1)N2 (stereo unspecified),47.2% (inactive)
5,COCCn1cc(-c2nc(-c3cc4cccnc4n3C)cs2)c2ccccc21,52.1% (inactive)
6,COC(=O)[C@]1(C)CCC[C@]2(C)[C@H]3C[C@@H]4[C@H]5[C@@H]6CC/C(=N\OCC/C(N)=N/O)[C@H]5[C@@]3(CC[C@H]21)CC4(C(C)C)O6,50.1% (inactive)
7,Cc1cccc(-c2nc(C(C)C)sc2-c2ccnc(NCCCNS(=O)(=O)c3ccc(Cl)cc3)c2)c1,75.3% (inactive)
8,O=C(/C=C/C12c3ccccc3C(c3ccccc31)C1C(=O)NC(=O)C12)c1ccc(Cl)cc1Cl (stereo unspecified),32.4% (inactive)
9,CC(C)(C)CC(C)(C)Nc1c(-c2c(O)c3ccccc3oc2=O)nc2sc3ccccc3n12,16% (inactive)
10,CN(C)CCC(CCN(C)C)(C(=O)O)c1ccccc1,88.3% (inactive)
11,Cn1c(=O)[nH]c(=O)c2nc3c(nc21)-c1ccccc1C3=O,83.8% (inactive)
12,C=C(c1ccc(C(=O)O)c(F)c1)c1cc2c(cc1C)C(C)(C)CCC2(C)C,92.6% (inactive)
13,C=C1C(=O)O[C@H]2[C@H]1CC/C(COC(=O)C(=O)c1c[nH]c3ccc(Cl)cc13)=C\CC[C@@]1(C)O[C@@H]21,-94.4% (active)
14,N#Cc1c(-c2ccc(Br)cc2)nc2c(N=Nc3ccc(S(N)(=O)=O)cc3)c(N)nn2c1N,59.5% (inactive)
15,CCN(CC)CCN1C(=O)c2c(c3c4ccccc4[nH]c3c3ccc4ccccc4c23)C1=O,14.3% (inactive)
16,O=C(/C=C/c1ccccc1)N(C1CCCCC1)C1CCCCC1,97% (inactive)
17,CC1(C)CC[C@]2(CO)CC[C@]3(C)[C@](O)([C@H](O)C[C@@H]4[C@@]5(C)CCCNC(C)(C)[C@@H]5CC[C@]43C)[C@@H]2C1,73% (inactive)
18,Nc1nc(N(Cc2ccccc2)c2ccccc2)c2cn[nH]c2n1,75% (inactive)
19,CN1CC(c2ccc(Br)cc2)C(C(=O)c2ccc(Br)cc2)C12C(=O)Nc1ccccc12 (stereo unspecified),48.3% (inactive)
20,Nc1nc(C(=O)N/N=C/c2ccc(F)cc2)nn1-c1ccc(S(N)(=O)=O)cc1,81.4% (inactive)

row,SMILES,growth
1,COc1ccc(-c2nc(SCC(=O)Nc3nc4ccc(C)cc4s3)[nH]c(=O)c2C#N)cc1OC,61% (inactive)
2,CNC(=O)NCC1OC(n2cnc3c(NC(=O)Nc4ccccc4)ncnc32)C2OC(=O)CC12 (stereo unspecified),64.2% (inactive)
3,COc1ccc(NC(=O)c2ccc(Nc3ncnc4c3cnn4-c3cccc(F)c3)cc2)cc1,88.6% (inactive)
4,CC(C)NS(=O)(=O)/N=C1\NC(=O)NC1=C(Cl)Cl,102% (inactive)
5,Cc1ccc2cnc(N)c(C#Cc3cc(C(=O)Nc4ccc(CN5CCN(C)CC5)c(C(F)(F)F)c4)cnc3C)c2c1,-82% (active)
6,Cc1nn(-c2ccc([N+](=O)[O-])cc2)c2ncnc(N/N=C/c3ccccc3O)c12,-11.5% (active)
7,CC(C)(C)OC(=O)CN1CCc2c(sc3ncnc(N4CCN(c5ccc(F)cc5)CC4)c23)C1,51.7% (inactive)
8,COC(=O)[C@@]1(C)CC[C@]2(C)CC[C@]3(C)C4=CC=C5C(=CC(=O)C(O)=C5C)[C@]4(C)[C@@H](O)C[C@@]3(C)[C@@H]2C1,-56.6% (active)
9,Cc1cc(Cl)nc(N2CCN(CCNc3ccnc4cc(Cl)ccc34)CC2)n1,32.4% (inactive)
10,Cc1ccc(C)c2c1sc1nc(N3CCOCC3)c(C#N)c(=O)n12,74.9% (inactive)
11,COc1ccc2c(c1)CC[C@@H]1[C@@H]2CC[C@]2(C)c3c(cc(C#N)c4c3sc3ccccc34)C[C@@H]12,85% (inactive)
12,C=C1C(=O)O[C@H]2[C@H]1CC/C(COC(=O)NCc1ccc(Cn3c(=O)sn(-c4ccc(I)cc4)c3=O)cc1)=C\CC[C@@]1(C)O[C@@H]21,54.4% (inactive)
13,O=C(O)CC(C(=O)O)/C(=C\c1ccccc1)c1ccccc1 (stereo unspecified),89.1% (inactive)
14,CCN(CC)CCOc1ccc(Nc2ncc3cc(-c4c(Cl)cccc4Cl)c(=O)n(CCOC)c3n2)cc1,-88.9% (active)
15,O=C(c1ccc(Br)cc1)C(Br)C(c1ccc(Cl)cc1)C(c1ccccc1)[N+](=O)[O-] (stereo unspecified),79% (inactive)
16,CN1CCOCCN(C)Cc2ccc3ccc(cc3c2)CN(C)CCOCCN(C)Cc2ccc3ccc(cc3c2)C1,80.8% (inactive)
17,COc1ccc(CN2C(=O)OC(C)(COC(C)=O)C2=O)cc1 (stereo unspecified),95% (inactive)
18,CN(C)c1ccc(/C=N\NC(=O)c2ccc3nc(-c4ccc(Cl)cc4)[nH]c3c2)cc1,75.4% (inactive)
19,COCCn1cc(-c2csc(-c3c[nH]c4ccc(F)cc34)n2)c2cccnc21,38.4% (inactive)
20,C/C(Cc1ccc(Cl)cc1)=C(\c1ccc(OCCN2CCCCCC2)cc1)c1ccc(OC(=O)c2ccccc2)cc1,24% (inactive)
